# Screening results from PubChem.
# Rows were chosen to be rich in hits. Some 19% of all compounds tested hit in one or more screens of this group.
# KB-3-1 cytotox: qHTS assay for MDR1-selective chemotherapeutics: Primary screen using the parental adenocarcinoma cell KB-3-1; KB-3-1 viability, CellTiter-Glo ATP luminescence, 72 h; Potency, µM (series often up to 46.1 µM), usual class: cytotoxic; actives 1.4% (n = 400,000); AID 1347075, 2019; further: nearly all actives have a fitted effect of over 60% in size
#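 KB-3-1 parental drug-naive adenocarcinoma cells in DMEM/10% FBS, incubated 72 h at 37 C with pin-transferred compounds across a concentration series. Viability by CellTiter-Glo luminescence; concentration-response curves fitted after normalization.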
# HT1080 IDH1KD tx: qHTS for induction of synthetic lethality in tumor cells producing 2HG: qHTS for the HT-1080-IDH1KD cell line; Potency, µM (titrated, usually from 46.1 µM), usual class: cytotoxic; HT-1080 IDH1 knockdown viability, ATP luminescence, 48 h; AID 686971, 2013; actives 2% (n = 360,000)
#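 Luminescent ATP read-out (CellTiter-Glo, 10 min at room temperature) after 48 h compound exposure at 37 °C gave viability of IDH1-knockdown HT-1080 cells. Activity was normalised to DMSO and cell-free wells, then fitted as concentration-response curves.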
# TDP1 cell CPT: qHTS for Inhibitors of human tyrosyl-DNA phosphodiesterase 1 (TDP1): qHTS in cells in presence of CPT; actives 12% (n = 420,000); Potency, µM (titrated, usually from 46.2 µM), hits mostly inhibitors; chicken DT40 Tdp1-/-;hTDP1 cells + 20 nM CPT, ATP luminescence, 48 h; further: nearly all actives have a fitted effect of over 55% in size
#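 Cell growth measured by CellTiter-Glo luminescence after a minimum 48 h, 37 C compound exposure with 20 nM CPT in Tdp1-knockout DT40 cells stably expressing hTDP1, seeded 400/well; qHTS titration format.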
# HT1080-NT tox: qHTS for induction of synthetic lethality in tumor cells producing 2HG: qHTS for the HT-1080-NT fibrosarcoma cell line | HT-1080-NT fibrosarcoma viability, CellTiter-Glo ATP luminescence, 48 h | Potency, µM (doses to about 46.1 µM), most hits filed as cytotoxic | actives 1.6% (n = 360,000);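 further: NT is the 2HG producing partner of a matched IDH1 knockdown line; nearly all actives have a fitted effect of over 55% in size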
#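 Read-out is CellTiter-Glo luminescence after 10 minutes at room temperature, following 48 hours' compound treatment of HT-1080-NT cells (750 cells/well, RPMI, 5% FBS, 37 degrees C).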
# KB-V1 cytotox: qHTS assay for MDR1-selective chemotherapeutics: Primary screen using the drug-selected MDR subline cells KB-V1; KB-V1 MDR cells viability, CellTiter-Glo, 72 h; Potency, µM (doses to about 46.1 µM), most hits filed as cytotoxic; actives 3.4% (n = 400,000); further: nearly all actives have a fitted effect of over 60% in size
#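 Following 72 h at 37 degrees C with compound, KB-V1 cell viability was read by CellTiter-Glo luminescence, medium being phenol-red-free DMEM plus 10% FBS; concentration-response parameters came from normalized, curve-fitted qHTS data.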
# DT40 TDP1 no CPT: qHTS for Inhibitors of human tyrosyl-DNA phosphodiesterase 1 (TDP1): qHTS in cells in absence of CPT; Potency, µM (doses to about 46.2 µM), most hits filed as inhibitors; DT40 Tdp1-/- hTDP1 cells, no CPT, ATP luminescence, 48 h; actives 15% (n = 420,000); AID 686978, 2013; further: nearly all actives have a fitted effect of over 55% in size
#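 DT40 Tdp1-/-;hTDP1 cells, no CPT (DMSO vehicle only), 400 cells/well; compounds pin-transferred; ≥48 hr, 37 °C; CellTiter-Glo 30 min RT dark, luminescence read.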
# Numbers stand for hits; 0 = inactive; ? = inconclusive; - = no result given; [ ] = another dose, or the depositor's remark. The call rests on the fitted dose curve; in most records, active means well fitted curve in the direction sought with a large enough effect; inconclusive means small, poorly fitted or top-dose-only effect, or another doubt; inactive means no such curve, though single readings can be large; an effect the other way counts as inactive or inconclusive.
SMILES,KB-3-1 cytotox,HT1080 IDH1KD tx,TDP1 cell CPT,HT1080-NT tox,KB-V1 cytotox,DT40 TDP1 no CPT
O=C(N=C1N=C2C=CC(Br)=CN2Cc2ccccc21)c1ccc([N+](=O)[O-])cc1[N+](=O)[O-],0,0,0,0,0,?
Cc1ccc(-c2c(C)cc3oc(=O)cc(-c4ccccc4)c3c2C)cc1,0,0,?,0,0,23µM
O=S(=O)(Nc1ccncc1)c1cc(Cl)c(Cl)cc1Cl,0,0,0,0,0,0
Cc1cc(C(=O)NNC2CC(=O)N(c3ccc4ccccc4c3)C2=O)c(C)o1 (stereo not given),0,0,0,0,0,0
Cc1nn(-c2ccccc2)nc1C(=O)c1c(C)[nH]n(-c2ccccc2)c1=O,16.4µM,0,5.17µM,0,20.6µM,3.66µM
COc1ccc(S(=O)(=O)N2CCC[C@H]2C(=O)N2CCC[C@H]2C(=O)N(C)Cc2ccccc2)cc1C,0,0,?,0,0,0
CCCCn1c(N)c(N(C)C(=O)c2cn(-c3ccccc3)nc2-c2ccccc2)c(=O)[nH]c1=O,0,0,0,0[9.24 µM],?,0
COc1ccc(CN2CCc3ccccc3C2)c(OC)c1OC,0,0,?,0,0,0
CCCCCCCCCC(=O)N/N=C(\C)c1cccnc1,0,0,?,0,0,?
COc1cccc(C2=NS(=O)(=O)N(C)C(C(=O)Nc3ccccc3SC)=C2)c1,0,-,16µM,-,0,?
C[C@@H](C(=O)N1CCN(Cc2ccc3c(c2)OCO3)CC1)n1nnc2ccccc2c1=O,0,0,?,0,0,?
COc1ccccc1CNC(=O)C(CCSC)NC(=O)C1CCC(C)CC1 (stereo not given),0,0,0,0,4.1µM,0
CCC(=O)N1CCC1(C)C(=O)Nc1cccc(OC)c1 (stereo not given),0,0,0,0,0,0
Cc1ccc(NC(=S)Nc2cccc3ccccc23)cc1,0,0,0,0,0,0
CCOC(=O)Cc1cc(-c2ccccc2)nc2ccc3ccccc3c12,0,0,?,0,0,13µM
C[C@@H]1CN([C@H](C)CO)S(=O)(=O)c2ccc(C3=CCCCC3)cc2O[C@H]1CN(C)C(=O)Cc1cccnc1,0,0,?,0,0,26µM
Cc1ccc(CCNC(=O)C2CCCN(c3ncnc4c3nc3n4CCCCC3)C2)cc1 (stereo not given),0,0,?,0,?,0
CCN(CC)CCSc1nc2c([nH]1)c(=S)n(C)c(=O)n2C,0,0,4.1µM,0,0,5.2µM
CCCc1cc2c(cc1NC(=O)c1ccccc1C)OCO2,0,0,0,0,0,0
O=C(NCC1CCN(Cc2ccccc2)CC1)[C@H]1O[C@@H](n2ccc(=O)[nH]c2=O)[C@H](O)[C@@H]1O,0,0,0,0,0,0
CCOc1ccc(-c2nc(CSCC(=O)N3CCN(c4cccc(OC)c4)CC3)c(C)o2)cc1,0,0,23µM,0,0,?
CCN(c1cccc(C)c1)S(=O)(=O)c1ccc(-c2cc(C)no2)s1,4.6µM,?,2.9µM,?,?,2.6µM
Cc1ccc(-c2nn(-c3ccccc3)cc2C=C2C(=O)CC(C)(C)CC2=O)cc1,?,?,14.6µM,0,18.4µM,?
Cc1coc2c1c(C)cc1oc(=O)cc(C)c12,0,-,0,-,0,0
O=[N+]([O-])c1ccc(N2CCN(Cc3ccccc3)CC2)nc1,0,0,?,0,0,?
SMILES,KB-3-1 cytotox,HT1080 IDH1KD tx,TDP1 cell CPT,HT1080-NT tox,KB-V1 cytotox,DT40 TDP1 no CPT
CC1=Nc2ccc(C)c3nc(C)cc(c23)N1c1ccc(C)cc1,0,0,?,0,?,16µM
Cc1c(CCNC(=O)c2ccc(C(C)(C)C)cc2)sc2nc(-c3ccc(F)cc3)nn12,-,-,15µM,-,-,13µM
Cc1cccc(CCNC(=O)c2sc3nc4n(c(=O)c3c2C)CCCC4)c1,0,-,18.4µM,-,0,?
COc1ccc(NC(=O)CCSc2nc(-c3ccc(OC)cc3)cc(C(F)(F)F)n2)cc1,0,-,0,-,0,0
CCOc1cc(/C=N\NC(=O)c2ccc(NC(=O)CC)cc2)ccc1OC(=O)c1ccccc1,?,0,18µM,0,?,?
CSCC[C@H](NC(=O)c1cccc(S(=O)(=O)N2CCCCC2)c1)c1nc2ccccc2[nH]1,0,0,?,0,0,?
N#CC1=C(N)NC(SCC(=O)Nc2ccccc2)=C(C#N)C12CCCCC2,0,0,?,0,0,23.1µM
Cn1c(SCc2cc(=O)n3cc(Br)ccc3n2)nnc1C1COc2ccccc2O1 (stereo not given),0,0,0,0,12µM,?
COc1ccc(N2C(=O)C(CC(=O)Nc3ccc(F)cc3)N(CCc3ccc(OC)c(OC)c3)C2=O)cc1 (stereo not given),0,0,0,0,0,0
COc1cc(C(=O)OCC(=O)c2c(N)n(C)c(=O)n(C)c2=O)ccc1OCCC(C)C,0,0,0,0,0,0
COc1ccccc1-n1c(-c2ccc(F)cc2)coc1=O,0,0,0,0,0,0
